HTT-AS act: activators of huntingtin-antisense promoter activity; HEK293 HTT-AS promoter firefly luciferase reporter, 24 h; response scale: percent change from vehicle, -100% = no light; Potency, µM (top dose mostly 57.5 µM), for the others: at the highest dose activity change, positive = activation, hits mostly activators; hit rate 0.24% among 48,000; also: potency is read from the fitted curve at half-maximal effect; nearly all actives have a fitted effect of over 55% in size
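HEK293 cells carrying firefly luciferase reporters were seeded at 2,500 per well in Opti-MEM and cultured for 24 h. They were then treated with compounds at up to 57.5 uM final for 24 h at 37 degrees C before Dual-Glo luminescence readout.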
GPR32 ag: GPR32 (DRV1) agonism, beta-arrestin recruitment. AID 1346428. activation, % at 76.9 µM. hit rate 2.5% among 48,000. CHO-K1 GPR32 beta-arrestin PathHunter luminescence, 90 min; zero percent set by DMSO-only wells;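 active = activation of at least 60% and not above a set upper limit, about 1 call in 100 departs from these limits; inconclusive = activation of 40% to 60%, or above that upper limit; inactive = activation under 40%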; also: 0% is about no effect
Target sequence (O75388 whole entry, looked up): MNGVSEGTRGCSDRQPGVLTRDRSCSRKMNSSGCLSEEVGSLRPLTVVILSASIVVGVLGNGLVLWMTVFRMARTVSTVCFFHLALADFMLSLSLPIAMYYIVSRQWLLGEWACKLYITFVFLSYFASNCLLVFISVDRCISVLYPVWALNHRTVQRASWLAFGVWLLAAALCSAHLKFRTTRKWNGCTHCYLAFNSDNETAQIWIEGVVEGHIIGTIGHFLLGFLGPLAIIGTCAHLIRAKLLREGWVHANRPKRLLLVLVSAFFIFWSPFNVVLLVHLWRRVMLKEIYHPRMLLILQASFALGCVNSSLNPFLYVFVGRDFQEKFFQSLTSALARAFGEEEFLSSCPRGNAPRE
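Using DMSO wells as EC0, agonist-induced signal was taken as chemiluminescence from beta-Gal reconstituted upon beta-arrestin recruitment to GPR32 in CHO-K1 cells after 90 min compound treatment.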
HTT prom inh: HTT promoter inhibition; Potency, µM (top dose mostly 57.5 µM), without a hit: at the top dose activity change, negative = inhibition, most hits filed as inhibitors; hit rate 0.93% among 48,000; HEK293 HTT promoter firefly luciferase reporter, 24 h; AID 1508623; also: potency is read from the fitted curve at half-maximal effect; nearly all actives have a fitted effect of over 50% in size
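Luminescence was read after Dual-Glo reagent and a 10 min room-temperature incubation. Values were normalized to vehicle (0% activity) and zero RLU (-100% activity). Reporter HEK293 cells had been exposed to compounds (up to 57.5 uM final) for 24 h.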
The depositor's hits bear a star; ? = inconclusive; nt = not tested or not shown; ! = a repeat was not active; [ ] = another dose, or the depositor's remark. Sampled rows, rich in hits. Any-hit rate of the full collection: about 3.7%. Unless noted, calls follow the shape of the dose curve; as a rule, active = well fitted curve in the direction sought with a large enough effect; inconclusive = small, poorly fitted or top-dose-only effect, or another doubt; inactive = no such curve, though single readings can be large; an effect the other way counts as inactive or inconclusive.

SMILES | HTT-AS act | GPR32 ag | HTT prom inh
COc1cc(OC)c(C(=O)NCc2nc(-c3ccccc3)no2)cc1OC | 7%[11.5 µM] | 71* | -19%
Cc1cccc(C(=O)NCCc2nc3ccccc3n2Cc2ccc(Cl)cc2)c1 | -34% | 17 | -12%
Fc1cccc(NCc2cccn2-c2nnc(N3CCOCC3)s2)c1 | 2% | 66* | -1%
CS(=O)(=O)N1CCN(Cc2cc3nc(-c4cccc5[nH]ncc45)nc(N4CCOCC4)c3s2)CC1 | -26% | nt | ?
CCN1C(=O)c2ccccc2Sc2ccc(NC(=O)Nc3cc(C)cc(C)c3)cc21 | -46% | -7 | 20µM*
C[C@@H]1CN(CC(=O)Nc2ccc3c(c2)Cc2cccc(-c4cc(=O)cc(N5CCOCC5)o4)c2S3)C[C@H](C)O1 | -37% | nt | ?
O=C(NCCCc1nc2ccccc2n1Cc1ccc(Cl)cc1Cl)c1ccco1 | nt | 97* | nt
O=C(Cn1nnnc1-c1ccccc1F)Nc1ccc(OC(F)(F)F)cc1 | -9% | 75* | -4%
O=C(COc1ccc(Cl)cc1)NCCc1csc(-c2cccc(F)c2)n1 | -29% | 77* | ?
COc1ccc(OC)c(C2C(C(=O)Nc3ccc(C)cc3)=C(C)Nc3nnnn32)c1 (configuration not stated) | -17% | -4 | -15%
Cc1cc(C)cc(N(CC(=O)Nc2ccc(C)cc2Cl)S(=O)(=O)c2c(C)[nH]c(=O)[nH]c2=O)c1 | 5%[11.5 µM] | 79* | -26%
CN1C2CCCC1CC(NC(=O)c1nn(C)c3ccccc13)C2 (configuration not stated) | nt | -4 | nt
C[C@@H]1[C@H](O)[C@@H](C)C=CC=CC=CC=CC=CC=CC=C[C@H](O[C@@H]2O[C@H](C)[C@H](O)[C@H](N)[C@@H]2O)C[C@@H]2O[C@](O)(C[C@@H](O)C[C@@H](O)[C@H](O)CC[C@@H](O)C[C@@H](O)CC(=O)O[C@H]1C)C[C@H](O)[C@@H]2C(=O)O | -10% | nt | 0%
COc1ccc(CCNC(=O)CCc2c(C)nc3c4c(C)cc(C)nc4nn3c2C)cc1OC | -7% | 0 | 20%
CC1CCc2c(sc(NC(=O)C3c4ccccc4Oc4ccccc43)c2C#N)C1 (configuration not stated) | -42% | -6 | ?
CCc1ccc(S(=O)(=O)N(C(=O)Oc2ccccc2)c2ccc3oc(C)c(C(=O)OC)c3c2)cc1 | -91% | -13 | 7.9µM*
O=C(O)c1ccc(Nc2ncc3c(n2)-c2ccc(Cl)cc2C(c2c(F)cccc2F)=NC3)cc1 | -15% | nt | ?
COc1ccccc1C(=O)N(Cc1nc(-c2cccc(C)c2)no1)C(C)C | -23% | 87* | -27%
COc1ccc([C@@H]2CC(=O)c3c(O)cc(O[C@@H]4O[C@H](CO[C@@H]5O[C@@H](C)[C@H](O)[C@@H](O)[C@@H]5O)[C@@H](O)[C@H](O)[C@@H]4O)cc3O2)cc1O | -25% | nt | ?
Cc1ccccc1-c1nc(CS(=O)(=O)CC(=O)NCCc2ccccc2)c(C)o1 | -29% | 0 | -15%
CCn1nnc2c(N3CCOCC3)nc(-c3ccc(NC(=O)Nc4ccc(C(=O)N5CCN(C)CC5)cc4)cc3)nc21 | -23% | nt | ?
Cn1c(=O)n(C)c2cc(N3CCOCC3)c(NS(=O)(=O)c3ccc(Br)cc3)cc21 | nt | 37 | nt
Cc1cccc(OCC(=O)Nc2nc3c(s2)CC(C(C)(C)C)CC3)c1C (configuration not stated) | -8% | 0 | -6%
COc1cccc(-c2noc(COc3ccc(C(C)(C)C)cc3)n2)c1 | 24% | -6 | 1%
Cc1cc2oc(C(=O)Nc3ccc(S(=O)(=O)N(C)c4ccccc4)cc3)cc(=O)c2cc1C | 15% | 1 | -5%
SMILES | HTT-AS act | GPR32 ag | HTT prom inh
Cc1cccc(C(=O)Nc2ccc(-c3nc4ccccc4s3)cc2Cl)c1 | 14% | 92* | 28%
CCOc1cc2ncc(C#N)c(Nc3ccc(F)c(Cl)c3)c2cc1NC(=O)C=CCN(C)C | -30% | nt | -6%
COc1ccc(OCC(=O)Nc2cc(-c3cccc(Cl)c3)nn2-c2ccccc2)cc1 | ? | 100* | 36%
CCOC(=O)c1ccc(NS(=O)(=O)c2ccc3[nH]c4c(c3c2)CCCCC4)cc1 | -29% | 10 | -38%
Cc1ccccc1-c1noc(-c2ccc(N3CCN(c4ccccc4)CC3)c([N+](=O)[O-])c2)n1 | -7% | 4 | -3%
COc1ccc(S(=O)(=O)Nc2ccc3oc4c(c3c2)C(=O)CC(C)(C)C4)cc1 | -34% | 64* | ?
COc1ccc(Cn2ccc3nc(C)c(C(=O)NCc4ccc(C)cc4)cc3c2=O)cc1 | -19% | 41 | ?
Cc1ccc(-c2nc3cccnc3s2)cc1NC(=O)C(C)C | -1% | -3 | 3%
O=C(NCCc1ccccc1)C(=O)NCC(c1cccnc1)N1CCN(c2ccc(F)cc2)CC1 (configuration not stated) | -49% | 8 | 14µM*
O=C(O)c1ccc(NC(=O)c2ccc(Br)c(S(=O)(=O)N3CCCC3)c2)cc1 | -16% | -13 | -8%
CCc1cc(Nc2nccc(-c3c(-c4ccc(OC)c(C(=O)Nc5c(F)cccc5F)c4)nc4ccccn34)n2)c(OC)cc1N1CCC(N2CCN(S(C)(=O)=O)CC2)CC1 | 0% | nt | 1%
COc1ccc(CCn2nnnc2C2(c3ccc(C)cc3)CC2)cc1 | nt | -12 | nt
O=S(=O)(Nc1cc(F)ccc1F)c1ccc2[nH]c3c(c2c1)CCCCC3 | -26% | 40 | ?
COc1ccc(NS(=O)(=O)c2ccc3[nH]c4c(c3c2)CCCC4)cc1OC | -47% | 14 | 20µM*
Cn1cc(CNCC2CCN(c3ncc(C(=O)NO)cn3)CC2)c2ccccc21 | ? | nt | 242%
O=C(CCNS(=O)(=O)c1ccc2c(c1)CCN2C(=O)C1CC1)N1CCN(c2cccc(Cl)c2)CC1 | -47% | 61* | ?
COc1ccc(OC)c(CCNC(=O)c2c(C)nn(-c3ccc(F)cc3)c2-n2cccc2)c1 | -31% | 1 | ?
O=C(COc1ccccc1Cl)Nc1ccc2oc(-c3ccccc3F)nc2c1 | ? | -8 | 14%
CC(CSC(=O)c1ccccc1)C(=O)N1C[C@@H](Sc2ccccc2)C[C@H]1C(=O)O (some centres not stated) | -7%[25.1 µM] | -40 | 1%[25.2 µM]
CC1=C(C(=O)O)N2C(=O)[C@@H](NC(=O)[C@H](N)C3=CCC=CC3)[C@H]2SC1 | -1% | -29 | 7%
Cc1cc(C)c(C#N)c(SCC(=O)Nc2ccccc2C#N)n1 | 2% | 7 | -1%
C=C(CC)C(=O)c1ccc(OCC(=O)O)c(Cl)c1Cl | -42% | 90* | ?
Cc1cc(C)c(S(=O)(=O)Nc2ccc3oc(C)c(C(=O)OC(C)C)c3c2)cc1C | -15% | 27 | ?
CCn1c(C(=O)N2CCC(C(=O)NCCc3ccc(C)cc3)CC2)cc2sccc21 | -30% | -10 | ?
O=C(NCC1CCCO1)c1c[nH]c2ccc(S(=O)(=O)Nc3cccc(C(F)(F)F)c3)cc2c1=O (configuration not stated) | -18% | -10 | -8%
COc1ccc(-n2nc3c(N4CCCC(C(=O)NCc5ccc(C)cc5)C4)nnc(C)c3c2C)cc1 (configuration not stated) | -64% | 111* | -19%
COc1ccc(Br)cc1CC1C(=O)Nc2ccccc21 (configuration not stated) | -51% | 22 | 13µM*
O=C1NC(=O)C(=Cc2ccc(-c3ccc(F)cc3)o2)S1 | -14% | nt | -18%
Cc1c(Cl)cccc1Nc1nn2c(=O)c3ccc(C(=O)NCCc4ccccc4)cc3nc2s1 | -5% | 4 | -13%
COc1cc(NC(=O)c2cc(Cl)c(OC)c(Cl)c2)ccc1NC(=O)c1cc2ccccc2o1 | -7% | 2 | -7%
